# The full ranking holds about 59,000 sequences; the median of the read-out is about -0.00055, and the lowest 2% start at about -2. This is one part of a sample in which the lowest values are shown more often than they occur.
# Experiment: Identification of proteins required for the processing of the EWS-FLI1 nascent transcript;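 also: robust z of luciferase light less the median z of siRNAs with the same seed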
# Conditions: TC32 Ewing sarcoma NR0B1-luc vs CMV-luc (EWS-FLI1 target promoter against control promoter), 48 h; screened at 20 nM (by protocol)
# How it was run: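 TC32 Ewing sarcoma cells carrying NR0B1-promoter or CMV-promoter luciferase reporters were reverse-transfected with single siRNAs at 20 nM, three per gene genome-wide. Luminescence was read after 48 h and normalized to non-targeting controls.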
row,Sequence,seed-corrected z-score
1,UCCCGUAAAACAGAGACAC against OR2C3,-0.66
2,AGAUCUACUAGUUCUUGUG against LRCH1,0.758
3,UUUGCCUAGACUAUGCUUG against PPARGC1B,-1.6
4,UCUGUCUUCCCAUAGGAUG against LOC440040,-2.05
5,AUUGAUGUAUGACUCUUCC against DDX55,-0.91
6,AAUUUCUCCAGAAUCUAUG against TENM4,-2.16
7,UUUCGUAUAGAGCUUCUCC against DNAJC5B,-0.0232
8,UGGGUAUGUAGUAAUCUCG against ADGB,-3.05
9,UCUUUGACAAGGACCCUUC against G2E3,1.23
10,UGAACAUUGAGUAACGAAC against ORAOV1,0.0373
11,AAGCUGAUAAUAGGCUUUC against DNAJA3,-0.565
12,UUCUGAAACAAGCCCUUGC against CCDC103,-2.08
13,UCUCCUUACAUAACACUUC against EPHX2,0.0978
14,AUCGGCAUUAAGAAUGUAG against EIF3L,-0.237
15,AUUGUGAUGAACCUCGUCC against ARHGAP40,-0.617
16,UCUGUUCAAUACUUAAACC against PRUNE2,-0.544
17,UAGGCAUCGAUGUGGAAGC against TELO2,2.04
18,UUUCCGUCUGUCUUCUUCC against DCAF4,0.00663
19,UAUCUAGCAGCUCUCCCAG against AMHR2,0.151
20,UUAAAUGUAAGCAGGUUUC against CYTL1,0.276
21,CAAGUUUUUAUUAUCCUGC against EPHA10,-0.0524
22,AUGUCCUUAAAUUCACUCU against GJB2,-2.43

row,Sequence,seed-corrected z-score
1,UGACUAUUAGGUCUUUAGC against BCAT1,-0.111
2,UCUGAGUCCUCUGUAACCU against MZF1,-2.17
3,UUGGUAUCCAAAGACGAUG against RTKN2,-0.918
4,UCUCAUCCAGGUACCAGCC against FTCD,-0.292
5,UGCAUAAUAAGUCAUGUGG against DCN,-0.34
6,UAAACAGUGAUUGCACCAC against ZNF497,-1.22
7,UAAGUUGACAGGCUGUCCA against NXPH3,-2.06
8,UUUCUCAACUGCAUGAAAG against LINC00264,-0.13
9,AAAGCGACACUUAUCACCC against WRB,0.538
10,UUGAUCACCACUUCGGAGC against CHRM1,-0.914
11,UAAAAUAUCAAGCGAAUCA against LOC399886,0.0836
12,UUCCUUAGCAGGUAUCGCG against PDZD7,0.373
13,AAUCUCUCGGUUUCGAUUC against HYKK,1.15
14,UCUGUUCUCGGUCAAAGAC against DCAF11,-0.91
15,AUGGUAGUAAUCGCGGGCG against HSPA12B,-2.44
16,UUUGUGUCCACCGUUAUAA against EVPLL,0.153
17,AUAGCCUCCAGUCCAAUUG against TM2D3,-2.03
18,UAUAGAACAAGGUAAAUCC against MTF2,0.208
19,UAGGUGUGCAUCAUAGUAA against C11orf94,-0.539
20,UAAUGUCUAAGGAAGAUUU against ZBTB8A,0.693
21,UCUAGGACAGCUCUUAUCC against EDEM3,0.599
22,UCUUAUCCAAGGGACCAGC against MED1,-0.541

row,Sequence,seed-corrected z-score
1,UCAUAGUGCAGGUAGAGCC against TRIM50,-0.491
2,AUCAUUCACAGGGAGGUCC against OAZ2,1.3
3,UUGAAUAGGAAGAGUAUCC against OMA1,1.31
4,UUUGUUGUCUGGUUGGAGC against ZDHHC14,-0.328
5,AAGGCAUUAAGACUCUUGG against HDAC3,-0.388
6,AAAGGUACUCUUGGGCAGG against EEF1G,-0.242
7,UCCUCAUGUAUUUUGGUCC against ELOVL5,-0.118
8,UCUUUGCAAAGGGUAUGCC against IL17RE,-2.02
9,UUCGCUUCCAGUUCACCUC against MBOAT1,0.704
10,UUCGCUUAACAUGCUCUCC against SKIL,-1.15
11,UUGUCUUUCCGGCUAAAGC against ZFP64,-1.36
12,UUUGCAGUCGCAAUAGUCA against PRKCSH,-0.0915
13,UUUCGGUAGUAGGAUUUCC against RBAK,0.44
14,UUGAGUGCAAAGGCUUGUC against SLC25A12,1.4
15,AGACCAUCCCACGAAAUGC against PEBP1,-1.22
16,UUCUGGUUCACCGUCUUCC against SLC13A2,-1.96
17,UCCGGAACAUAUGUUGUCG against TNFRSF11B,-0.942
18,UCCAUCGUCAAUGUUAUCC against HNRNPH3,-5.45
19,UUACUGAGGAAGUUUCUUU against CD99L2,-0.781
20,UUUUUCCAUACUUCAAGCC against QRICH1,-0.708
21,UCUAGUAACUCCAUAAGUU against NAA20,0.8
22,UUCUUACCAGUGUUGAUGG against KIF11,-2.21

row,Sequence,seed-corrected z-score
1,UUCAGGACAAUCUUGUUCC against UBL5,-0.0381
2,UUUGCGGUCACAAUUGGGC against IGFBP5,-0.759
3,UCAAGUGUAUCAGUUUUCG against KSR2,0.704
4,AUAACUACAGCAUCAGAGG against WDR60,0.989
5,UCUGCUUGGAAAUAUCUCG against GRSF1,-4.11
6,AUAUGACCUACUACCAUCC against LURAP1,0.3
7,UAAUAGACCACGGAGUCUU against TMEM130,-3.42
8,UCGUUUUUGACUACCAGGG against PHKB,0.853
9,UCGGUAAUCCGGGUGAAGC against FGF14-AS2,-0.163
10,AACAGGCUCAGGGAUAUUG against MORN2,-1.84
11,UGCUUGCGAACAAACAGCC against SCD5,0.624
12,AUAGGUGUUGAUACGAGCC against SATB1,-0.199
13,UCAUGAUCUGCGAAGUUGG against CCDC75P1,-2.24
14,UUUUCUUGCGUUUAUGUGG against C11orf57,0.448
15,AGAUCAAUUAGUAAUCCUC against CHM,-0.298
16,UAAGGUUCGACCUGCAGAG against MNX1-AS1,-2.4
17,UCUCCGAUGAGAGCUUUGG against GNS,-0.354
18,UCAUAGUCCGCGAUCACCU against EDF1,-0.388
19,UCCAGUAGUAGUCUUCCAG against MAF,-2.92
20,UCAGGAUAUAGUUUAGGAC against TMEM144,0.846
21,AUUACUUCGAGACUUGCUG against LCLAT1,-0.482
22,UCAAGUACAUUGCAGUUUG against PDK1,-0.235

row,Sequence,seed-corrected z-score
1,UUUUCGGCGUGUAUCCUCG against CHMP1B,-0.617
2,UUAAUUCUAUUCGAUCAUC against MNS1,0.033
3,UUUGGGCAGAUAGAAGGAG against ADAMTS15,0.203
4,UACGAUCAAAGGUUGAUUC against ATF7IP,-4.54
5,AUUCGGGAUAUAUAGAUUG against LIN7C,0.308
6,UCUUCUAUCUUGCACAUUG against NLRP9,0.587
7,UUUUGAUUAACUCGAGGAG against TSSK1B,0.323
8,UGGUUGAUUAGUAAAGCAC against C10orf113,-0.339
9,UGUGCAACUGGUCUUGUGC against BBS4,0.33
10,AAUGUUUCCCACAUGGAUG against SMARCB1,-1.85
11,UAACCGACUGGGUAGAGCG against EMC4,0.348
12,UCAAUUGAUUCCUCAAUUC against MCM6,0.575
13,UCAGUAUCCAGGUCAGUGC against LEMD2,0.794
14,AUGACAAUCACAUUCCUCU against AKR1B10,0.0562
15,UUGCGAACAAUAGGGUUAG against PZP,-0.222
16,UAAGGUCCCAGAAAGGCCU against ZP4,0.208
17,UUUGUUGGGUCUAAGAUUG against RAB23,-0.849
18,AGCUGUAUCCAUUAGGGUG against NTSR2,0.216
19,UCUAUGUCGGGAUCGGUGC against LINC00467,0.416
20,UUAACGUCCACCACCAGAG against TYMP,-0.582
21,AUAUUUCAAGGCAAGCUUC against DNAJC5,0.415
22,UAUGCUCCUCCCGACAAGU against HMGB1P1,0.175

row,Sequence,seed-corrected z-score
1,UAAGAUACUAUGGGAAAUA against C20orf166-AS1,-2.11
2,UGGAUUAGCAUGACAGACC against COPB1,-2.98
3,UGCAUUCCCACCAAUGUUG against EIF2B2,-0.2
4,UUCAUCACAACCUUCCGUG against TLR5,0.937
5,AAAAUAAUCGAUGUGAUUU against FOXI3,-0.41
6,UAUAAGAAAUGGUUUUGUC against OR6C6,0.719
7,AACCGUGUAACCAUAGCUC against GABRQ,0.126
8,AUGGUAGCGGAAGAAAUUC against TMEM205,-2.26
9,UUGAGGUUACUGGAGCUGC against ZNF683,-0.208
10,UCUUGGUCAGGUUUCCUCG against MUSTN1,-0.107
11,UGACAUACUUCGUAAGUCC against ERLEC1,0.555
12,UUUCAGAUCAUACUCGCCG against VPS33B,0.89
13,UCUUCAGCCGCAUCGAUCU against TNNI2,0.556
14,UUGGAGGACAGGUCCAAGU against TSKU,0.336
15,UGAACAUCCAGUUCUUCCC against CHERP,-1.4
16,UCCUUGUAGAGCUUGAUGG against TOP3B,1.26
17,UGUAGUCACACCAGAGAGG against FAM180B,-2.49
18,AGCGUAGUCAGUGUAGACC against DNAH2,0.323
19,UUUCGUGUUGCCGUAUUUC against GEMIN5,0.131
20,AUACGUGUUCUCAAUGAUC against RNF121,0.696
21,UUAUUGACACUUGUUCAAG against COX7A1,0.106
22,UACUCGCUCACCACAAAGG against SRSF4,-0.234

# From PubChem BioAssay AID1159506 (National Center for Advancing Translational Sciences (NCATS), 2015)
